Pf growth 96h: P. falciparum growth inhibition at 96 hours | P. falciparum luciferase reporter growth, 96 h | Potency, µM (series often up to 28.7 µM), hits mostly inhibitors | 320,000 tested, 6.9% active | AID 504834
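Two-generation exposure (96 h) targets delayed-death phenotype. Reporter parasites carrying integrated firefly luciferase, in red cells at 2% hematocrit and 0.05% parasitemia final, kept at 37 C, 5% CO2; luminescence loss indicates inhibition.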
Sm TGR inh: S. mansoni TGR enzyme inhibition; Potency, µM (doses to about 114 µM), actives largely listed as inhibitors; purified TGR, DTNB reduction, TNB absorbance 405 nm; AID 485364; 360,000 tested, 3% active; Q962Y6; note: nearly all actives have a fitted effect of over 60% in size
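TGR 20 nM + NADPH 100 uM (dispensed conc.), cpd preinc 15 min RT; start with NADPH (500 uM addition) then DTNB (15 mM addition). Kinetic TNB absorbance, 405 nm filter. Four-parameter Hill fit across titration.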
Pf growth 48h: inhibits P. falciparum growth in the first generation, 48 h. P. falciparum luciferase growth in erythrocytes, 48 h. Potency, µM (series often up to 28.7 µM), hits mostly inhibitors. 310,000 tested, 5.9% active
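Growth was read as firefly luciferase luminescence after a 48 h, 37 C, 5% CO2 exposure of compounds to reporter-bearing P. falciparum cultures (0.1% parasitemia, 2% hematocrit final) in Albumax-supplemented RPMI 1640.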
Shiga inhibitor: Shiga toxin inhibition. 290,000 tested, 9.2% active. Vero cells, Shiga toxin protein synthesis inhibition reporter. inhibition, % at 38.7 µM; in the data active = inhibition mostly above about 28%, no sharp cut-off; inactive = mostly below about 43%
CHX counter: affects cycloheximide protein synthesis inhibition readout, counter-screen; cell reporter, cycloheximide protein synthesis inhibition counterscreen; AID 2314; 300,000 tested, 12% active; max response, %; in the data active = max response mostly above about 13%, no sharp cut-off; inactive = mostly below about 14%; note: read at 38.3 µM for the half of the compounds with a filed dose
NS1 inh: inhibitors of influenza NS1 protein function. Potency, µM (top dose mostly 46.1 µM). 270,000 tested, 0.4% active. AID 2326; calls by dose curve; note: actives are rising curves; nearly all actives have a fitted effect of over 50% in size
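A cell-based growth assay was used: compounds that relieve NS1-induced slow growth of budding yeast raise OD600. Assay medium was yeast nitrogen base with ammonium sulphate and -URA supplement, pH 6.0, with 2% galactose.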
A number is an active result; . = inactive; ? = inconclusive; / = no result given; [ ] = another dose, or the depositor's remark. The list is not random: actives were taken first. Their share in the collection is about 21%. Unless noted, calls come from the whole dose curve; as a rule, active = well fitted curve in the direction sought with a large enough effect; inconclusive = small, poorly fitted or top-dose-only effect, or another doubt; inactive = no such curve, though single readings can be large; an effect the other way counts as inactive or inconclusive.

SMILES	Pf growth 96h	Sm TGR inh	Pf growth 48h	Shiga inhibitor	CHX counter	NS1 inh
CCCCC(=O)Nc1cccc(-c2nc3ncccc3o2)c1	12µM	.	?	.	.	.
COc1ccc(-c2nn(-c3ccccc3)cc2/C=N/NC(=O)c2ccc3c(c2)OCO3)cc1	?	.	?	.	.	.
Cc1cc(C)nc(Nc2ccc(Cl)cc2C)n1	?	.	.	.	.	.
CC[C@]1(O)C[C@H]2CN(CCc3c([nH]c4ccccc34)[C@@](C(=O)OC)(c3cc4c(cc3OC)N(C=O)[C@H]3[C@@](O)(C(=O)OC)[C@H](OC(C)=O)[C@]5(CC)C=CCN6CC[C@]43[C@@H]65)C2)C1	9.5µM	/	0.085µM	/	/	/
COc1ccc(C(=O)NCc2nnc(SCC(=O)Nc3ccccc3)n2-c2ccc(F)cc2)cc1	/	.	/	/	/	/
CC(=O)c1sc(NC(=O)C(C)(C)C)nc1C	.	.	.	.	.	.
Cc1ccc2nc(N3C(=O)C(O)=C(C(=O)c4ccco4)C3c3ccc(O)cc3)sc2c1 (stereo not drawn)	?	.	.	.	16	?
COc1ccc(NC(=O)CN(C)C(=O)CCNS(=O)(=O)c2ccc(Br)cc2)cc1	.	.	.	.	.	.
Cc1cccc(CCN2C(N(C)C)=NC[C@@H]2CC(C)C)c1	?	.	13µM	/	/	/
C[C@@]12C(=O)N(Cc3ccccc3)CC(=O)N1[C@H](/C=C/c1ccccc1)[C@@H]1C(=O)N(c3ccccc3)C(=O)[C@@H]12	.	.	.	.	.	.
CCO[C@@H]1OC(C(=O)N2CCN(Cc3ccc4c(c3)OCO4)CC2)=C[C@H](c2ccc3c(c2)OCO3)[C@H]1CCCO	3.3µM	.	?	.	.	.
Cc1ccc(CSc2nnc(SCC(=O)N/N=C/C=C/c3ccco3)s2)cc1	?	?	.	.	.	.
CCOC(=O)c1c(C)[nH]c(N=Nc2ccccc2Cl)c1C	.	.	?	97.0	65.1	.
Clc1ccc(-c2cn3ccccc3n2)cc1	.	.	.	40	37	.
Cc1ccc(/C=C/C(=O)CCC(=O)O)cc1	.	.	.	64	35	.
COC(=O)c1ccc(-c2cc(CC3(C(=O)OC)CCN(C(=O)OC(C)(C)C)CC3)on2)cc1	?	.	?	.	.	.
Cc1ccccc1NC(=O)CSc1nc2ccc(NC(=O)CCc3ccccc3)cc2s1	/	.	/	/	/	/
COc1ccc(S(=O)(=O)N2CCOCC2)cc1NC(=O)Cc1cccs1	?	.	?	/	/	/
COc1ccc(/C(C)=N/Nc2ccc(C(=O)O)cc2)cc1OC	.	.	.	.	41	.
Cc1cc(C)n(CC(=O)n2nc(C)cc2C)n1	10.4µM	.	.	.	.	.
CCc1ccc(OCc2nnc(-c3ccccc3Br)o2)cc1	.	.	.	/	/	/
COC(=O)C1=C(C)N(CCC2=CCCCC2)C(=O)C1	/	31.6µM	.	.	21.2	.
O=C(O)CCCNc1cc(N2CCC3(CC2)OCCO3)c2noc3c2c1C(=O)c1ccccc1-3	.	8.91µM	?	53.5	24.3	?
CCOC(=O)c1c(C)nn(Cc2ccccc2)c1N	5.2µM	.	.	.	.	.
CCOC(=O)C1=C(CN2CCC(C)CC2)NC(=O)NC1c1ccc(F)cc1 (stereo not drawn)	/	.	/	/	/	/
SMILES	Pf growth 96h	Sm TGR inh	Pf growth 48h	Shiga inhibitor	CHX counter	NS1 inh
Cc1sc2ncnc(NCc3cccnc3)c2c1C	.	.	.	.	.	/
O=C1CSC(c2ccncc2)N1Cc1ccco1 (stereo not drawn)	?	22µM	.	.	.	.
Cc1cccnc1NC(=O)Nc1ccc(F)cc1	.	.[11.4 µM]	/	69	.	.
CCOc1ccc(C(=O)NC(=S)Nc2ccc(N3CCCCC3)cc2)cc1[N+](=O)[O-]	?	.	.	.	.	.
COc1cc2c(cc1NC(=O)c1ccncc1)oc1ccccc12	.	.	/	.	.	.
COc1ccc(NC(=O)CSC2CCCCC2)cc1	/	.	.	153.2	61.2	.
CC(=O)N/C(N)=N/c1nc(=O)c2ccccc2s1	?	.	.	54.7	35.0	.
COc1ccc2[nH]c(=O)c(CNc3ccccc3OC)cc2c1	.	18µM	.	.	.	?

Source: PubChem BioAssay (National Center for Advancing Translational Sciences (NCATS))
